Source: PubChem
This is a sample that favours compounds with a hit; in the whole collection about 1.7% have one here.
HEK293 tox = qHTS of GLP-1 Receptor Inverse Agonists: Cytotox Screen | actives 0.13% (n = 410,000) | Potency, µM (top dose mostly 38.3 µM), without a hit: top-dose activity change, negative = inhibition, most hits filed as inhibitors | HEK293 cAMP-luciferase reporter cells, luminescence, 24 h;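 note: loss of luciferase light is scored as toxicity; % is set by controls: 0 for no effect and ±100 for the full control effect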
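Here, cytotoxicity is scored as loss of luminescence. The MLSMR collection was tested on cells seeded in medium containing 10% Nu serum, with a 24 hr compound exposure preceded by 12 hours of culture.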
GLP-1R inv ag = qHTS of GLP-1 Receptor Inverse Agonists (Inhibition Mode); actives 1.6% (n = 410,000); Potency, µM (highest dose often 38.3 µM), for the others: top-dose activity change, negative = inhibition, most hits filed as inhibitors; AID 624417, 2012; Glucagon-like peptide 1 receptor (Homo sapiens), P43220; HEK293 GLP-1R CRE-luciferase, luminescence, 24 h; GLP-1R form is constitutively active; note: % is set by controls: 0 for no effect and ±100 for the full control effect; nearly all actives have a fitted effect of over 55% in size
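Assay principle: reduced luminescence from a cAMP-responsive reporter in HEK293 cells co-expressing a constitutively active GLP-1R. Conditions: 24 hr compound incubation, 37 deg C, 5% CO2.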
GLP-1R agonist = qHTS of GLP-1 Receptor Agonists; HEK293 GLP-1R CRE-luciferase, luminescence, 4-6 h; cells express a hypersensitive GLP-1R form; Potency, µM (top dose mostly 45.6 µM), without a hit: at the top dose activation, hits mostly activators; actives 0.007% (n = 380,000); AID 624172, 2012; note: % of control where 0% means no effect
PTHR1 ag = qHTS for PTHR1 Agonists: Primary Screen | AID 743266, 2014 | HEK293 GP2 PTHR1 cells, GloSensor cAMP luminescence, 1 h | Parathyroid hormone/parathyroid hormone-related peptide receptor (Homo sapiens), Q03431 | Potency, µM (top dose mostly 115 µM), for the others: at the highest dose activation, most hits filed as activators | actives 0.075% (n = 410,000); note: nearly all actives have a fitted effect of over 55% in size
Target sequence (Q03431 whole entry, looked up): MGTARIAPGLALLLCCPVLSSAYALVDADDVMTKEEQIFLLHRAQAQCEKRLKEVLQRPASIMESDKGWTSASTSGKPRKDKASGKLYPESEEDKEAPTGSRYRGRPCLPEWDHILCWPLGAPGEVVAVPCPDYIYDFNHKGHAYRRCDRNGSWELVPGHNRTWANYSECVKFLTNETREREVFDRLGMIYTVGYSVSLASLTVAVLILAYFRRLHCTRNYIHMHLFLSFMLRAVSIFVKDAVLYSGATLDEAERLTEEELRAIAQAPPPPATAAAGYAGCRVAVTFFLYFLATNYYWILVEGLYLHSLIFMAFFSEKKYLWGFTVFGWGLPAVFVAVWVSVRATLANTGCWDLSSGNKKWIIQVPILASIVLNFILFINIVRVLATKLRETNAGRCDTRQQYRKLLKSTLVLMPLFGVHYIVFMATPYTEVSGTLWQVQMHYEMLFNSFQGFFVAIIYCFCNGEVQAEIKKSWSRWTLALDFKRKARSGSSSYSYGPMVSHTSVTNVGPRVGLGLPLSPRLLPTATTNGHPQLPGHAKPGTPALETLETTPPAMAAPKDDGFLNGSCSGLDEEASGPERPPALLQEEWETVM
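HEK-293-derived GP2 cells expressing PTHR1 and a GloSensor cAMP reporter, 3,000/well, plated overnight, given luciferin plus IBMX (each 0.5 mM as added) for 1 h at 37 °C, then compound for 1 h at 37 °C. Luminescence was read after 15 min at room temperature.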
* marks the source's active call; other numbers are inactive results; [ ] = remark or other dose. Calls come from the whole dose curve; as a rule, active = well fitted curve in the direction sought with a large enough effect; inconclusive = small, poorly fitted or top-dose-only effect, or another doubt; inactive = no such curve, though single readings can be large; an effect the other way counts as inactive or inconclusive. Potency is the fitted concentration of half-maximal effect.

Screening CCn1c(CCCOc2ccc(Cl)cc2Cl)nnc1SCC(=O)Nc1cc(F)ccc1C returned HEK293 tox -27%, GLP-1R inv ag 11µM*, GLP-1R agonist 11% and PTHR1 ag -40%.
Cc1cc2c(cc1C)C(c1ccccc1OC(C)C)CC(=O)N2 (stereo unspecified) was read as HEK293 tox -22%, GLP-1R inv ag 10µM*, GLP-1R agonist 3% and PTHR1 ag -3%.
Screening COc1cc(OC)cc(C(=O)Nc2ccc(Nc3ccccc3)cc2)c1 returned HEK293 tox -25%, GLP-1R inv ag 11µM*, GLP-1R agonist 14% and PTHR1 ag -32%.
Cc1ccc(S(=O)Cc2ccc(C(=O)NC3CCCCCC3)o2)cc1 (stereo unspecified) was read as HEK293 tox -5%, GLP-1R inv ag -7%, GLP-1R agonist 0% and PTHR1 ag -39%.
O=C(NCCc1ccc(Cl)cc1)Nc1ccc(F)cc1 was read as HEK293 tox 8%, GLP-1R inv ag inconclusive, GLP-1R agonist 6% and PTHR1 ag inconclusive.
CC(C)(C)c1ccc(C(=O)Nc2ccc(Oc3cccnc3)nc2)cc1 was read as HEK293 tox -5%, GLP-1R inv ag 8.9µM*, GLP-1R agonist 0% and PTHR1 ag -47%.
Screening CCCCCCCCCCCCCCCC[N+](C)(C)CCl returned HEK293 tox inconclusive, GLP-1R inv ag 3.5µM*, GLP-1R agonist -27% and PTHR1 ag -39%.
CCOC(=O)c1ccc(NC(=O)CCNS(=O)(=O)c2cc(Br)cnc2N)cc1 was read as HEK293 tox -9%, GLP-1R inv ag inconclusive, GLP-1R agonist 5% and PTHR1 ag -6%.
Screening O=C(C/C=N\O)Nc1ccc(Oc2ccccc2)cc1 returned HEK293 tox -1%, GLP-1R inv ag -11%, GLP-1R agonist 9% and PTHR1 ag -23%.
Screening CN(CC(=O)Nc1cccc(Cl)c1)S(=O)(=O)c1ccc2[nH]c3c(c2c1)CCCC3 returned HEK293 tox -2%, GLP-1R inv ag inconclusive and PTHR1 ag -3%.
Cc1c(NC(=O)c2ccc(-c3ccccc3)cc2)cccc1C(=O)O was read as HEK293 tox 0%, GLP-1R inv ag 3.2µM*, GLP-1R agonist -4% and PTHR1 ag inactive.
CCc1ccc(OCC(=O)N(Cc2ccc(C(C)C)cc2)C2CCS(=O)(=O)C2)cc1 (stereo unspecified) was read as HEK293 tox -11%, GLP-1R inv ag inconclusive and PTHR1 ag -14%.
For Cc1ccc(C)c(N2CCN(C(=O)CCCN3C(=S)NC(C)(C)CC3C)CC2)c1 (stereo unspecified) the results were HEK293 tox inconclusive, GLP-1R inv ag 11µM*, GLP-1R agonist 7% and PTHR1 ag inactive.
For COC(=O)C1CCN(S(=O)(=O)c2ccc(N3CCCCS3(=O)=O)cc2)CC1 the results were HEK293 tox 1%, GLP-1R inv ag -11% and PTHR1 ag -20%.
For O=C(NC(=S)N1CCc2ccccc21)c1ccccc1Cl the results were HEK293 tox inconclusive, GLP-1R inv ag 7%, GLP-1R agonist 0% and PTHR1 ag -66%.
`c1ccc(-n2ncc3c(N4CCCCC4)ncnc32)cc1` gave HEK293 tox 4%, GLP-1R inv ag 4µM*, GLP-1R agonist -5% and PTHR1 ag -92%.
For CCCNC(=O)c1cnc2c(-c3ccc(OCC)c(OCC)c3)c(C)nn2c1-c1ccccc1 the results were HEK293 tox -2%, GLP-1R inv ag -2% and PTHR1 ag -55%.
For CC(C)C[C@@H](COc1ccccc1)N1CCN(CCc2ccccc2)CCC1=O the results were HEK293 tox 1%, GLP-1R inv ag inconclusive, GLP-1R agonist 11% and PTHR1 ag inactive.
COc1cc(NC(=O)CSCc2cnn(-c3ccccc3)c2-n2cccc2)cc(OC)c1 was read as HEK293 tox -17%, GLP-1R inv ag 3.2µM*, GLP-1R agonist 1% and PTHR1 ag -12%[57.5 µM].
`COC(CNC(=O)CNC(=S)N(Cc1ccccc1)Cc1cccs1)OC` gave HEK293 tox -4%, GLP-1R inv ag -28%, GLP-1R agonist 0% and PTHR1 ag inactive.
For COc1ccc(-n2c(=O)c3c4c(sc3n(Cc3ccc(C(C)(C)C)cc3)c2=O)CCC4)c(OC)c1 the results were HEK293 tox -3%, GLP-1R inv ag 6.3µM* and PTHR1 ag inactive.
Screening COc1ccc(Br)cc1CNC(=O)c1cnc2sc(N3CCCC3)nn2c1=O returned HEK293 tox 4%, GLP-1R inv ag 11% and PTHR1 ag 1%.
Screening CCOC(=O)c1c(N)sc(C(=O)Nc2ccc3c(c2)OCO3)c1C returned HEK293 tox inconclusive, GLP-1R inv ag 5.6µM*, GLP-1R agonist -11% and PTHR1 ag -36%.
For CCOc1ccc(CN2C(=O)c3ccccc3Sc3ccc(C(=O)NCCCN4CCOCC4)cc32)cc1 the results were HEK293 tox inconclusive, GLP-1R inv ag 13µM*, GLP-1R agonist -7% and PTHR1 ag -20%.
`Fc1ccc(C(CCCn2nnc(-c3cccnc3)n2)c2ccc(F)cc2)cc1` gave HEK293 tox -9%, GLP-1R inv ag 10µM*, GLP-1R agonist -2% and PTHR1 ag -42%.
COc1ccc(CCNc2ncnc3c2c(-c2ccccc2)cn3-c2ccc(F)cc2)cc1OC was read as HEK293 tox -5%, GLP-1R inv ag inconclusive and PTHR1 ag -2%.
Screening O=C(CSc1nnc(SCc2ccc(Cl)cc2)s1)N/N=C/c1c[nH]c2ccccc12 returned HEK293 tox inconclusive, GLP-1R inv ag inconclusive, GLP-1R agonist 4% and PTHR1 ag -23%.
Screening Fc1ccc(-c2noc3ncnc(NCc4ccc(Cl)cc4)c23)cc1 returned HEK293 tox 5%, GLP-1R inv ag 12% and PTHR1 ag -19%.
Screening CC(=O)Nc1ccc(N(CC(O)Cn2c3ccccc3c3ccccc32)S(=O)(=O)c2ccc(C)cc2)cc1 (stereo unspecified) returned HEK293 tox inconclusive, GLP-1R inv ag 7.9µM*, GLP-1R agonist 3% and PTHR1 ag inactive.
Screening COc1ccc(Cn2c(CCC(=O)Nc3cc(OC)c(OC)c(OC)c3)nc3cccnc32)cc1 returned HEK293 tox -4%, GLP-1R inv ag 11% and PTHR1 ag -14%.
